Sampled rows, rich in hits. Any-hit rate of the full collection: about 3.8%.
esBAF inh: Bmi1 luciferase reporter increase in mESCs, primary screen, esBAF inhibitor project, mouse ES cells, Bmi1 luciferase knock-in, single point. reporter increase, % at 12.5 µM. 24 h; 100% = twice the neutral-well signal. AID 602393, 2012. 350,000 compounds, 2% hits; in the data active = activation above about 40%; inconclusive = no clear call, values can overlap the other calls;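 also: 0% = median of the plate's neutral control wells and 100% = double that signal; a rise in the Bmi1 reporter signal indicates esBAF inhibition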
Wnt act: Wnt/beta-catenin pathway activators, primary screen, cell-based, plate reader, single point; Wnt/beta-catenin reporter cell assay, activator; AID 743398, 2014; activation, % at 9.35 µM; 300,000 compounds, 1.2% hits; in the data active = activation above about 30%, passing the limit was not always enough; inconclusive = no clear call, values can overlap the other calls;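 also: 0% = neutral control wells and 100% = positive control wells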
HSF-1 act: HSF-1 activators, primary screen, NIH3T3-HGL cells, MG132 stress, luminescence, single point; NIH3T3-HGL HSF-1 luciferase reporter, 8 h; 100% = twice DMSO control signal; activation, % at 9 µM; 300,000 compounds, 1.7% hits; AID 504408, 2011;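 active = mean replicate activation of at least 50% with a set share of replicates each reaching 50%; inconclusive = only one of those two conditions met; inactive = mean below 50% and too few replicates reaching it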;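 also: 0% = median of the neutral control wells and 100% = twice that signal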
MITF act: activators of MITF-driven TRPM1 promoter reporter, primary screen, cell-based, SK-MEL-5, luciferase, single point; 300,000 compounds, 0.75% hits; activation, % at 12.5 µM; SK-MEL-5 TRPM1-promoter luciferase, 24 h; % of positive control, neutral wells = 0; AID 588334, 2011;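 active = mean activation of at least 80% with every replicate also reaching 80%; inconclusive = mean reaches 80% but some replicate falls short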;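 also: 0% = neutral control wells and 100% = parthenolide positive control wells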
HSF1 inh: HSF1 inhibitors in luciferase reporter cells, primary screen, cell-based, NIH3T3, luminescence. NIH3T3-HGL HSE-luciferase, MG132-induced, luminescence 8 h; stronger effect = lower value. activity change, negative = inhibition, % at 7.5 µM (by protocol). 300,000 compounds, 0.77% hits;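 active = more than half of replicate wells show activity change below -50%, luminescence cut by over half; inconclusive = some wells, but at most half, below -50%; inactive = no replicate well below -50%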;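 also: luciferase reports HSF-1 transcriptional activity via heat shock element; 0% = median of DMSO wells and -100% = zero luminescence signal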
The depositor's hits bear a star; u = inconclusive; x = no result shown.

SMILES	esBAF inh	Wnt act	HSF-1 act	MITF act	HSF1 inh
Cc1ccc2cccc(NC(=O)C(F)(F)F)c2n1	10	x	215*	x	143
O=C(Cn1nc2sc3ccccc3n2c(=O)c1=O)c1ccc(Cl)cc1	x	x	2	x	-4
O=C(OCC(=O)c1ccc[nH]1)C1=COCCO1	1	-1	x	5	x
O=C(NCCc1ccccc1)c1noc2c1CCc1ccccc1-2	9	x	52*	20	24
Cc1nnc(NC(=O)c2ccc(N3CCCC3=O)cc2)s1	u	25	x	85*	x
O=C(C[C@@H]1CC[C@H](NC(=O)C2CCC2)[C@H](CO)O1)NC1CCCCC1	-2	x	x	x	x
Cc1nc2ccc(NC(=O)c3ccccc3)cc2c(=O)n1Cc1ccc(F)cc1	8	-3	x	x	x
OC(c1ccccc1)c1nc(-c2cccs2)cs1 (stereo unspecified)	49*	6	x	x	x
COc1ccc(S(=O)(=O)N(C)C[C@@H]2OCc3ccccc3-c3ccccc3C(=O)N([C@H](C)CO)C[C@H]2C)cc1	-2	x	x	x	x
COc1ccc2[nH]c(=O)c(CN(Cc3cccs3)S(=O)(=O)c3c(C)ccc4nsnc34)cc2c1	17	-12	-69	x	-64*
C[C@H]1CN([C@@H](C)CO)C(=O)c2cc(NS(=O)(=O)c3ccccc3)ccc2O[C@H]1CN(C)C(=O)Nc1ccc(F)cc1	3	x	x	x	x
O=C(O)c1ccc(NC2CC(=O)N(Cc3ccccc3)C2=O)cc1 (stereo unspecified)	-2	-1	-7	-6	-7
CC(=O)Nc1cccc(OCCCNC(=O)c2ccc(C(C)(C)C)cc2)c1	-2	31*	16	x	12
Clc1ccc(-c2nc3n(n2)Cc2ccccc2-3)cc1	8	53*	46	x	26
CCN(CC)S(=O)(=O)c1ccc(N2CCOCC2)c(NC(=O)c2ccccc2F)c1	x	9	-1	21	1
O=C(O)c1ccc(N=Nc2c(O)[nH]c3ccc(Br)cc23)cc1	80*	19	-22	46	-21
O=c1oc2cc(Cl)ccc2n1CSc1nc2ccccc2s1	x	x	104*	u	63
COc1ccccc1OCc1cc(C(=O)N2CCCC(OCc3cccnc3)C2)no1 (stereo unspecified)	x	20	63*	61	39
CCN(CC)c1ccc(C(=O)Nc2cccc(F)c2)cc1	x	x	61*	35	27
COc1ccccc1OCC(=O)Nc1ncc(C)s1	9	36*	x	80	x
Cc1ccc(NC(=S)Nc2cccc3ccccc23)cc1F	x	2	-62	-17	-55*
COc1ccc(C(=O)OCC(=O)Nc2ccc(OC)c(S(=O)(=O)N3CCCCC3)c2)cc1[N+](=O)[O-]	-7	1	x	4	x
Cc1ccc(N2Cc3ccccc3C2=S)cc1	73*	16	33	74	26
COc1ccccc1-c1ccc(Nc2cccc(C(F)(F)F)c2)nn1	45*	x	19	21	-4
CC(SC1=NCCS1)C(=O)Nc1nnc(-c2ccc(Cl)cc2)s1 (stereo unspecified)	43*	6	-10	46	2
SMILES	esBAF inh	Wnt act	HSF-1 act	MITF act	HSF1 inh
Cc1cc(C(=O)Cn2nc(C(=O)O)c3ccccc3c2=O)c(C)n1CCc1ccc(F)cc1	-4	2	1	7	-6
O=C(COc1ccc(Cl)cc1Cl)NC(=O)NC1CCCC1	48*	21	x	127*	x
COc1ccc(N2CCN(c3cnc4ccccc4n3)CC2)cc1	53*	10	49	97*	37
COC(=O)c1cnc(N2CCCN(S(=O)(=O)c3ccccc3)CC2)nc1C(F)(F)F	x	2	-22	x	-13
CCOc1ccc(NC(=O)c2ccccc2SC)cc1	46*	-1	19	75	15
COc1ccc(OCc2ccc(C(=O)O)cc2)cc1	51*	x	6	34	14
O=C(CNC(=O)c1ccccc1)N=Nc1c(O)[nH]c2ccc(Br)cc12	-3	-1	15	-6	-2
COc1ccc2cc(Br)ccc2c1CC(=O)N(C)C	2	-1	11	1	0
O=C1OC(c2ccccc2)=N/C1=C\N1CCCCC1	85*	-1	42	86*	25
CCC(C)(C)c1nnc(NC(=O)c2ccc([N+](=O)[O-])cc2)s1	48*	4	34	67	3
COc1cc(/C=N/O)ccc1Oc1ccc([N+](=O)[O-])cc1[N+](=O)[O-]	6	36*	10	-1	10
Cc1[nH]n(-c2ccccc2)c(=O)c1/C=N/O	-6	-1	x	5	x
Cc1ccc(S(=O)(=O)N(C)C[C@H]2Oc3ccc(NC(=O)Nc4ccc(C(F)(F)F)cc4)cc3C(=O)N([C@@H](C)CO)C[C@H]2C)cc1	-7	x	x	x	x
COCCn1c(C)cc(C(=O)CSc2ccc(NC(C)=O)cc2)c1C	x	-5	-23	21	-22
CCN(CC)S(=O)(=O)c1ccc(N2CCOCC2)c(NC(=O)c2cc3ccccc3oc2=O)c1	x	0	69*	7	27
CN1CCN(NC(=O)/C=C/c2ccc(Br)cc2)CC1	x	4	82*	23	40
C[C@H](CO)N1C[C@H](C)[C@@H](CN(C)CC2CC2)Oc2cc(C#C[C@@H](C)O)ccc2S1(=O)=O	6	x	x	x	x
Cc1ccccc1NC(=O)c1c([N+](=O)[O-])cnn1C	-3	2	-8	-15	-11
C[C@H]1CCCCO[C@H](CN(C)C(=O)c2ccncc2)[C@@H](C)CN([C@@H](C)CO)C(=O)c2cc(NS(=O)(=O)c3cn(C)cn3)ccc2O1	-1	x	x	x	x
O=C(NCCOC(=O)Nc1cccc2ccccc12)OCc1ccccc1	0	-1	x	1	x
COc1ccc(C(=O)/C=C/C(=O)N(CC(=O)NC2CCCCC2)Cc2ccccc2)c(O)c1	x	-3	170*	-99	132
CNC[C@H]1OCCCC[C@H](C)Oc2ccc(NS(=O)(=O)c3ccccc3)cc2C(=O)N([C@H](C)CO)C[C@@H]1C	-6	x	x	x	x
O=C(Nc1ccc(NC(=O)c2cc3ccccc3o2)cc1)c1ccco1	0	0	-2	6	7
O=c1nc2sc3ccccc3n2c(=O)n1-c1ccc(Cl)cc1	46*	13	5	114*	9
c1ccc(-c2cn3ccccc3n2)cc1	0	16	x	59	x
c1ccc2sc(N3CCCCC3)nc2c1	49*	16	x	47	x

High-throughput results from PubChem.
